# Measured values published in PubChem BioAssay (NCI).
# This is part of a sample that, as a whole, favours compounds with a hit. Of some 83,000 tested, about 20% had one in any assay.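 Cell lines were cultured in 96-well plates, exposed to a single compound concentration, and assessed for percent growth 48 hours later.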 Activity calls are given as the source filed them.
# Test system: NCI-H522 lung
# Test: NCI-60 one-dose screen, 48 h (100 = growth as untreated, 0 = no growth, -100 = all killed)
# Conditions: 10 µM unless noted
# Description: Growth inhibition of the NCI-H522 human Non-Small Cell Lung tumor cell line is measured as a screen for anti-cancer activity. Cells are grown in 96 well plates and exposed to the test compound for 48 hours. Compounds are tested at a single concentration, which is 10^-5 M for most compounds. The reported endpoint is percent growth (GI% or GIPRCNT), where numbers from 0 - 100% represent growth inhibition, and numbers from -100% - 0 represent cell death. For example, a value of 40 represents 60% growth inhibition. A value of 0 means no net growth occurred over the course of the experiment. A value of -40 indicates 40% of cells at the beginning of the experiment died by the end of the experiment. A value of -100 means all cells are dead at the end of the experiment.
# NCI-60 Human Tumor Cell Lines Screen was performed using the standard one-dose NCI protocol, which is described in more detail at https://dtp.cancer.gov/discovery_development/nci-60/default.htm.
# Compounds with GIPRCNT values below 10 were considered active. Activity score was based on GIPRCNT using the following formula: […]
# Score is 0 for GIPRCNT values of 100 or above, 50 for GIPRCNT values of 0, and 100 for GIPRCNT values of -100.
row,Structure (SMILES),growth
1,Nc1ncnc2n[nH]nc12,34% (inactive)
2,Brc1ccc2c(c1)c(-c1nc(-c3c[nH]c4ncccc34)cs1)cn2CCN1CCOCC1,76.1% (inactive)
3,O=C1CC2(CC3(Cl)C(Cl)=C(Cl)C2(Cl)C3(Cl)Cl)C(=O)O1 (stereo not given),102% (inactive)
4,COC(=O)[C@@H](C)C[C@H](Cc1ccccc1)NC(=O)c1csc([C@@H](C[C@H](C(C)C)N(C)C(=O)C2(NC(=O)[C@H]3CCCCN3C)CC2)OC(C)=O)n1,1.55% (active)
5,COc1ccc(/C=C\c2cc(OC)c(OC)c(OC)c2)cc1NC(=O)/C=C/c1ccc(OC)c(OC)c1,11.1% (inactive)
6,CC1(C)N=C(N)N=C(N)N1c1cccc(CCCCc2ccc(Cl)c(S(=O)(=O)F)c2)c1,-9.62% (active)
7,Cc1ccc2c(C(C[N+](=O)[O-])c3cccs3)c(-c3ccccc3)[nH]c2c1 (stereo not given),-3.71% (active)
8,CN(CCCCN(C)CCOS(C)(=O)=O)CCOS(C)(=O)=O,81.3% (inactive)
9,CCCCCCCCCCCCCC[P+](CCCCCC)(CCCCCC)CCCCCC,-71.4% (active)
10,CCCc1cc(O)c2c3c(c(=O)oc2c1)CN(C)CC3,18.4% (inactive)
11,CCCCCCCCCCCCCCCCCC1OC[C@H](COC(=O)O[C@@H](C(=O)O[C@H]2C[C@@]3(O)[C@@H](OC(=O)c4ccccc4)[C@@H]4[C@]5(OC(C)=O)CO[C@@H]5C[C@H](O)[C@@]4(C)C(=O)[C@H](OC(C)=O)C(=C2C)C3(C)C)[C@@H](NC(=O)c2ccccc2)c2ccccc2)O1 (stereo not given in full),60.2% (inactive)
12,COc1cc(/C=N/C2=C(C#N)C(c3ccco3)c3c(c4cc(C)ccc4oc3=O)O2)cc(OC)c1OC (stereo not given),40.3% (inactive)
13,C#Cc1ccc2c(c1)C(c1ccccc1)=NCC(=O)N2C,9.39% (active)
14,COP(=O)(OC)C(O)c1ccc(Cl)cc1 (stereo not given),89.1% (inactive)
15,COC(=O)[C@@H](C)C[C@H](Cc1ccccc1)NC(=O)c1csc([C@@H](C[C@H](C(C)C)N(C)C(=O)[C@@H](NC(=O)[C@H]2CCCCN2C)c2ccc(F)cc2)OC(C)=O)n1,-2.85% (active)
16,O=C1OCCC1Br (stereo not given),83.9% (inactive)
17,CC[C@H](C)[C@H](NC(=O)N[C@@H](C)c1ccccc1)C(=O)N(C)[C@H](C[C@@H](OC(C)=O)c1nc(C(=O)N[C@@H](Cc2ccccc2)C[C@H](C)C(=O)OC)cs1)C(C)C,-39.1% (active)
18,Fc1c[c-]c(-c2ccccn2)c(F)c1.[CH3-].[Pt+2].c1ccc([PH+](c2ccccc2)c2ccccn2)cc1,-37.9% (active)
19,CC(=O)[O][Hg][c]1c(N)c(C)cc(C)c1F,-42.2% (active)
20,O=C(CCCC1CCCCC1)OCC(Cl)(Cl)Cl,96.2% (inactive)

row,Structure (SMILES),growth
1,CCOC(=O)N[C@H]1CCc2c(Br)c(OC)c(OC)c(OC)c2-c2ccc(SC)c(=O)cc21,13.2% (inactive)
2,COC(=O)[C@H](Cc1ccccc1)NC(=O)c1csc([C@@H](C[C@H](C(C)C)N(C)C(=O)[C@@H](NC(=O)[C@H]2CCCN2C)C2CC2)OC(C)=O)n1,0.953% (active)
3,O=C(Nc1ccc(O)cc1)C(Cl)(Cl)Cl,91.2% (inactive)
4,Cc1cccc(N2CCN(C(C)C#N)CC2)c1 (stereo not given),88.9% (inactive)
5,[Au+].[N-]=C=O.c1ccc(CN2[CH-]N(Cc3ccccc3)C(c3ccccc3)=C2c2ccccc2)cc1,5.83% (active)
6,CO[C@H](C(=O)O)[C@@H]1Cc2cc3cc(OC4CC(OC5CC(O)C(O)C(C)O5)C(O)C(C)O4)c(C)c(O)c3c(O)c2C(=O)[C@H]1OC1CC(OC2CC(OC3CC(C)(O)C(O)C(C)O3)C(O)C(C)O2)C(O)C(C)O1 (stereo not given in full),-3.78% (active)
7,COc1ccc2c(c1)c(-c1nc(-c3cn(C)c4ncccc34)cs1)cn2CCN1CCOCC1,19.9% (inactive)
8,CCC(=O)Nc1ccc(Cl)c(Cl)c1,84.7% (inactive)
9,CCC1(C(C)C)C(=O)NC(=S)NC1=O,105% (inactive)
10,CC1=C(O)[C@@](C)(CCCCC[C@H](C)CCCCc2ccc(O)cc2)OOC1=O,64.5% (inactive)
11,COc1ccc2c(c1)c(-c1nc(-c3c[nH]c4ncccc34)cs1)cn2CCCCN1CCCCC1,-68.8% (active)
12,CCOC(=O)C(Cc1ccc(N(CCCl)CCCl)cc1)NC(=O)C(CC(C)C)NC(C)=O (stereo not given),-73.1% (active)
13,COC(C(=O)[C@@H](O)[C@@H](C)O)[C@@H]1Cc2cc3cc(O[C@H]4C[C@@H](O[C@H]5C[C@@H](O)[C@H](O)C(C)O5)[C@H](O)C(C)O4)c(C)c(O)c3c(O)c2C(=O)[C@H]1O[C@H]1C[C@@H](O[C@H]2C[C@@H](O[C@H]3C[C@@H](O)[C@@H](O)C(C)O3)[C@@H](O)C(C)O2)[C@H](O)C(C)O1 (stereo not given in full),-23.7% (active)
14,COC(=O)[C@@]1(O)C[C@H]2O[C@]1(C)n1c3ccccc3c3c4c(c5c6ccccc6n2c5c31)C(=O)NC4,-59.2% (active)
15,Nc1ccc2c(c1)Cc1cc(Br)ccc1-2,107% (inactive)
16,CN1C(=O)N[C@H]2[C@@H]3NC(=O)c4ccc(Br)n4[C@@H]3C[C@]21O,-38.2% (active)
17,Nc1ccc(-c2nc3cc(F)ccc3[se]2)cc1F,64.2% (inactive)
18,C[C@]12CCc3sc(-c4cccc(F)c4)nc3C1=CC[C@@H]1[C@@H]2CC[C@]2(C)C(=O)CC[C@@H]12,-36.5% (active)
19,CSc1nc(Cl)cc(N2CC2)n1,126% (inactive)
20,C=C1C(=O)O[C@H]2[C@H]1CC/C(COC(=O)C(=O)c1cn(Cc3ccccc3)c3ccccc13)=C\CC[C@@]1(C)O[C@@H]21,-69% (active)
